Compound activity deposited in PubChem by National Center for Advancing Translational Sciences (NCATS).
Lamin A splicing: modulators of lamin A splicing. HeLa LMNA splicing GFP/RFP minigene ratio, 48 h. Potency, µM (doses to about 46.1 µM), for the others: at the top dose ratio change, negative = inhibition, actives largely listed as inhibitors. 200,000 tested, 0.01% active. AID 1487; active = well fitted inhibition curve with a large enough effect in the signal ratio, with a control signal flat, not every such curve was filed as active; inconclusive = small, poorly fitted or top-dose-only effect, or effect the other way, or a change in a side signal; the % refers to the signal ratio; also: potency is read from the fitted curve at half-maximal effect
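S3 HeLa cells stably expressing lamin A-EGFP splicing minigene plus DsRed2, 600 cells/well, 48 h compound exposure at 37C. Laser-scanning cytometry; analysed as GFP (500-530 nm)/RFP (575-640 nm) total intensity ratio; 0.5% DMSO vehicle.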
ALDH1A1 inh: blocks purified human ALDH1A1 activity. AID 1030. 220,000 tested, 7.3% active. P00352. Purified ALDH1A1, NADH fluorescence, propionaldehyde substrate. Potency, µM (top dose mostly 75.3 µM), inactives show top-dose activity, negative = inhibition, most hits filed as inhibitors;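 also: potency is read from the fitted curve at half-maximal effect; plate controls were no enzyme wells and a reference inhibitor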
Target sequence (P00352 whole entry, looked up): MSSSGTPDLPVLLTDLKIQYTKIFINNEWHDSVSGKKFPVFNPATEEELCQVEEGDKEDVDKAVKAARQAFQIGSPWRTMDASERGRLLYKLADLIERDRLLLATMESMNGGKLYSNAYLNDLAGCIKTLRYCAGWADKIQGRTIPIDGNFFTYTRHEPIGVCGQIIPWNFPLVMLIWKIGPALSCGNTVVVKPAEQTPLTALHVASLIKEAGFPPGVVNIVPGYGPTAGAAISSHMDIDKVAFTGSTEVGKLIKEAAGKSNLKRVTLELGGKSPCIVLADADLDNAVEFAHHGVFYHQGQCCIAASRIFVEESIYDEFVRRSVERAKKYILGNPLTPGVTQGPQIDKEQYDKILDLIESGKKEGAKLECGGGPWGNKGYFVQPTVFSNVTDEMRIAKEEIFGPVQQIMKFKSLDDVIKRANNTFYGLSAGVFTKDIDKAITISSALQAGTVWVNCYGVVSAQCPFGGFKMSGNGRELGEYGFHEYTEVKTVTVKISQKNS
PNC inhibitor: inhibitors of perinucleolar compartment assembly; PC3M PTB-GFP, PNC prevalence imaging, 16 h; stronger effect = lower value; activity change (PNC), negative = inhibition, % at 10 µM; 140,000 tested, 3.1% active; AID 2417;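 active = readout at or below -70, meaning at least 70% loss of cells showing the perinucleolar compartment, a nuclear body marking cancer cells; inconclusive = readout between -30 and a set limit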;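 also: plate controls were DMSO wells for no effect and camptothecin positive control wells for full effect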
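PC3M cells stably expressing PTB-GFP, 750–1000 cells/well, treated 16 h at 37 °C with compound (23 nl of library stock), in duplicate. After paraformaldehyde fixation and Hoechst stain, imaged at 20x; PNC prevalence scored by image analysis.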
IMPase cell inh: cell-permeable inhibitors of inositol monophosphatase (IMPase); inhibition (IP1 accumulation), % at 46.1 µM; CHO-M1 cells, IP1 accumulation, HTRF TR-FRET ratio; 120,000 tested, under 10 active; AID 901; active = well fitted curve in the direction sought with a large enough effect in the signal ratio, not every such curve was filed as active; inconclusive = small, poorly fitted or top-dose-only effect, or a change in a side signal; inactive = no such curve, though single readings can be large or run the other way; the % refers to the signal ratio;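 also: cells stimulated with carbachol in lithium chloride buffer; plate controls were DMSO basal wells for no effect and reference inhibitor wells for full effect; higher means more IMPase inhibition seen as more IP1 and lower FRET ratio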
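Seeded CHO-M1 cells were dosed with compound at up to 46 uM, stimulated with carbachol for 30 min, then lysed in IP-One detection reagents. Higher IP1 lowers the TR-FRET signal.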
Luc counter: counter-screen: inhibitors of Kinase-Glo firefly luciferase | Q27757 | Kinase-Glo luciferase, ATP luminescence, 8 min | Potency, µM (doses to about 38.3 µM), without a hit: at the top dose activity change, negative = inhibition, actives largely listed as inhibitors | 200,000 tested, 0.28% active | AID 1379; active = well fitted inhibition curve with a large enough effect; inconclusive = small, poorly fitted or top-dose-only effect; also: potency is read from the fitted curve at half-maximal effect; nearly all actives have a fitted effect of over 60% in size
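Light output from Kinase-Glo luciferase with luciferin and 10 uM ATP in 50 mM imidazole pH 7.2, KCl, MgCl2, Tween 20, BSA; compound pin-delivered, 8-min ambient incubation, then luminescence read.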
HPGD inh: inhibitors of human 15-hydroxyprostaglandin dehydrogenase (HPGD); P15428; purified HPGD, NADH fluorescence kinetic, PGE2 substrate; Potency, µM, without a hit: at the top dose activity change, negative = inhibition, actives largely listed as inhibitors; 150,000 tested, 4.3% active; also: potency is read from the fitted curve at half-maximal effect
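NADH formation kinetics: reaction with 30 uM PGE2 and 1 mM NAD+ (final), 20 nM enzyme, Tris-HCl pH 8 with Tween 20, after 15 min compound preincubation at room temperature. Fluorescence change, last versus first of five reads.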
Starred values were filed as active, the others as inactive; ? = inconclusive; . = not tested or not shown; [ ] = remark or other dose. The list is not random: actives were taken first. Their share in the collection is about 10%. Unless noted, calls follow the shape of the dose curve; as a rule, active = well fitted inhibition curve with a large enough effect (not every such curve was filed as active); inconclusive = small, poorly fitted or top-dose-only effect, or another doubt; inactive = no such curve, though single readings can be large or run the other way. Unless noted, % is scaled to controls: 0 for no effect and ±100 for the full control effect.

SMILES	Lamin A splicing	ALDH1A1 inh	PNC inhibitor	IMPase cell inh	Luc counter	HPGD inh
CCOCCCn1c(SCC(=O)Nc2ccc(C)cc2)nc2ccccc2c1=O	4%[46 µM]	.	.	.	.	.
Cn1c(=O)c2c(nc(SCC(=O)NCc3ccc4c(c3)OCO4)n2Cc2ccc(Cl)cc2)n(C)c1=O	-13%	-10%	-100*	-3	-16%	-15%
Cc1[nH]n(-c2ccccc2)c(=O)c1/C=N/NC(=O)C(C)C	?	25µM*	.	.	-3%	.
COCCOC(=O)CSc1ncccc1-c1nc2cc(C)c(C)cc2[nH]1	10%[9.22 µM]	?	.	.	13µM*	.
COCCn1c(CNC(=O)c2cccc(N(C)C)c2)nc2cccnc21	-19%[46 µM]	.	.	.	.	.
Cc1ccc(NCc2ccncc2)c(Br)c1	.	8%	.	.	1%	.
Cc1nc2sc(C(=O)O)c(N)c2c2c1COC(C)(C)C2	-7%	14µM*	33	0	1%	-13%
Cc1cnc(C(=O)Nc2ccccc2-n2cccc2)cn1	6%	16µM*	-17	-5	-4%	-11%
O=C(OCc1ccco1)c1cccnc1	.	-11%	.	.	-1%	.
CCOc1ccc(OCCCCN2CCCC2)cc1	4%	?	-6	12	0%	1%
COc1cc(OC)c(S(=O)(=O)N2CCCCC2)cc1S(=O)(=O)N1CCCCC1	12%	3.5µM*	?	2	-3%	3%
COC(=O)/C(=C/c1cn(C)c2ccccc12)[N+](=O)[O-]	-11%	1.8µM*	?	-1	2%	3.5µM*
O=C(CSCCSCC(=O)c1ccco1)c1ccco1	10%	22µM*	?	7	-3%	?
CC(C)(C)c1nnc(NC(=S)Nc2ccccc2)s1	?	25µM*	.	.	4%	.
Cc1c(Cl)c([N+](=O)[O-])nn1CCCC(=O)Nc1ccc(Cl)cc1Cl	-8%	?	?	-3	5%	-4%
Cc1nn2c(NCCOCCO)c3c(nc2c1-c1ccccc1)CCCC3	4%	32µM*	88	3	-7%	-15%
Cc1nc2cc(NC(=O)N3CCCCC3)ccc2n1C	-3%	-12%	-119*	0	1%	-22%
CC(C)CC(=O)Nc1nc(=S)ss1	-6%	3.5µM*	-8	4	-1%	14µM*
CCOC(=O)N1CCN(S(=O)(=O)c2ccc(C(=O)Nc3nnc(CC)o3)cc2)CC1	-13%	3%	-82*	.	18%	-23%
CCOc1ccc(OCC)c(NS(=O)(=O)c2ccc3c(c2)CCN3C(=O)C2CCC2)c1	-4%	7%	-85*	-2	0%	-4%
CC1=C/C(=C\c2ccc3c(c2)OCO3)C(=O)S1	17%	?	-85*	-1	-4%	-20%
CO[C@@H]1c2cc(F)ccc2/C(=C\CCOC(=O)C/C=C/c2ccccc2)[C@H]1C	.	-3%	.	.	2%	-6%
S=c1nc(-c2ccco2)[nH][nH]1	-4%	25µM*	16	7	5%	22µM*
CC(=O)C1=C(c2ccc(Cl)cc2)N(C(C)=O)n2c(nnc2C2CCCCC2)S1	-22%[46 µM]	.	.	.	.	.
CCC(=O)N1CCN(c2nc(-c3ccccc3)c3c(c2C#N)CCCC3)CC1	4%	?	-7	7	0%	?
SMILES	Lamin A splicing	ALDH1A1 inh	PNC inhibitor	IMPase cell inh	Luc counter	HPGD inh
COC(=O)C/C=C\[C@@H](C)[C@@H](/C=N\O[C@@H](C)CN1CCCCc2nc(C)c(C)cc21)NS(=O)(=O)c1ccc(C)cc1	.	13%[13.5 µM]	.	.	.	.
c1ccc([C@H](CCN2CCCC2)c2ccccn2)cc1	.	22%[13.5 µM]	.	.	-2%[7.66 µM]	-10%
CC(=O)/C=C\C1[C@]2(C)CCCC(C)(C)C2CC[C@@]1(C)O (stereo not given in full)	-10%	3%	.	.	-3%	-13%
CC(C)NC(=O)CN1CCN(c2ncccn2)CC1	2%	28µM*	-26	1	1%	-15%
COc1ccc(N2C(=O)CC(NC3CC3)C2=O)cc1 (stereo not given)	-11%	-12%	1	-8	3%	-6%
CC(C)CC(C(=O)Nn1cnnc1)N1C(=O)c2ccccc2C1=O (stereo not given)	-4%	?	-100*	-1	2%	-22%
O=C(O)c1ccc(Cl)c(Cl)c1	.	3%	.	.	.	-8%
